Measured values: article PMC5540273 (PLoS ONE, 2017)
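Also: KINOMEscan kinase panel screen.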

What follows are compounds tested on NEK11. Settings: concentration: 1 μM, replicates: in singlicate; n = 1.
For `CNCc1ccc2nc(NC(=O)c3ccc(C(C)(C)C)cc3)cn2c1`, the “%Inh” value was 34%.
With `Cc1ccc(NC(=O)Nc2ccc(Cl)cc2)cc1-c1ccc(C(=O)Nc2ccncc2)cc1` [GSK1398472] the “%Inh” value was 0%.
For `Cn1cncc1-c1cc2c(Nc3ccc(OCc4ccccc4)cc3)ncnc2cn1` [GW281179], the “%Inh” value was 13%.
With `Fc1ccc(-c2nc3n(c2-c2ccncc2)CCS3)cc1` [GI98581] the “%Inh” value was 9%.
In the case of `COc1ccc(CSc2nnc(-c3ccc4ncsc4c3)o2)cc1C(F)(F)F`, the “%Inh” value is reported as 0%.
For `Cc1ccc(NC(=O)Nc2ccccc2)cc1-c1ccc(C(=O)Nc2ccncc2)cc1` [GSK1398471], the “%Inh” value was 0%.
In the case of `COc1ccc2cc(-c3nc(-c4ccccc4C(C)C)[nH]c3-c3ccncc3)ccc2c1` [SB-660566], the “%Inh” value is reported as 4%.
With `O=C1NC(=O)C(c2ccc(Cl)cc2)=C1Nc1cccc(Cl)c1` [SB-317651] the “%Inh” value was 0%.
`CC(C)c1cc(-c2ccc3c(N)n[nH]c3c2)nc(N)n1` [GSK2250882] was tested, and the “%Inh” value was 0%.
`Cc1c(Cn2c3ccccc3n3c(=O)cc(N4CCOCC4)nc23)cccc1C(F)(F)F` [GSK2306394] was tested, and the “%Inh” value was 0%.
`COC(=O)C(Cc1ccccc1)NC(=O)NC1CCN(c2ccnc(Nc3ccc(F)cc3)n2)C1` (centres unmarked) [GSK1379714] was tested, and the “%Inh” value was 44%.
For `CS(=O)(=O)Cc1ccc(Nc2nccc(-c3c(-c4cccc(NC(=O)C5CCCCC5)c4)nn4ncccc34)n2)cc1` [GSK350559], the “%Inh” value was 15%.
In the case of `Nc1nccc(-c2c(-c3ccc(F)cc3)ncn2C2CCN(Cc3ccccc3)CC2)n1` [SB-219980], the “%Inh” value is reported as 0%.
In the case of `CC(C)c1ccc(O)cc1Nc1ccnc2ccc(C(F)(F)F)cc12` [GW482059], the “%Inh” value is reported as 22%.
In the case of `CNc1nc(-c2ccc3c(N)n[nH]c3c2)cc(N2C[C@@H](C(=O)NC3CCCCC3)OC[C@H]2C)n1` [GSK2375584], the “%Inh” value is reported as 0%.
For `CCn1c(-c2ccccc2)nc2cnccc21` [SB-733416], the “%Inh” value was 5%.
In the case of `CCCCc1nn2ncccc2c1-c1ccnc(NC2CC2)n1` [GW684374], the “%Inh” value is reported as 0%.
`Nc1cccc(-c2ccc3c(N)n[nH]c3c2)n1` [GSK2192730] was tested, and the “%Inh” value was 0%.
For `CS(=O)(=O)CCNCc1nc(-c2ccc3ncnc(Nc4ccc(OCc5ccccc5)c(Cl)c4)c3c2)cs1.Cl` [GW582764], the “%Inh” value was 12%.
With `COc1cccc(NC(=O)Nc2ccc(C)c(-c3ccc(C(=O)Nc4ccncc4)cc3)c2)c1` [GSK1398474] the “%Inh” value was 0%.
For `CC[C@@H]1CO[C@H](C(=O)Nc2ccccc2)CN1c1cc(-c2ccc3c(N)n[nH]c3c2)nc(NC)n1` [GSK2376236], the “%Inh” value was 0%.
For `COc1ccc(CSc2nnc(-c3ccc4nccn4c3)o2)cc1C(F)(F)F`, the “%Inh” value was 0%.
For `Nc1ncnc2occ(-c3ccc4c(c3)CCN4C(=O)Cc3cc(F)ccc3F)c12` [GSK2645446], the “%Inh” value was 2%.

Each compound was assayed on NEK1. Settings: concentration: 1 μM, replicates: in singlicate; n = 1.
For `COc1ccc(Nc2nccc(N3CCC(NC(=O)C(C)c4ccc(Cl)cc4)CC3)n2)cc1` (centres unmarked) [GSK1379812], the “%Inh” value was 0%.
`CCc1ccc(-c2ccc3c(c2)-c2n[nH]cc2S(=O)(=O)N3C)cc1` was tested, and the “%Inh” value was 0%.
With `CC(=O)c1c(C)c2cnc(Nc3ccc(N4CCNCC4)cn3)nc2n(C2CCCC2)c1=O` the “%Inh” value was 0%.
In the case of `Cn1cncc1C(=O)NC1CCN(c2ccnc(Nc3ccc(F)cc3)n2)C1` (centres unmarked) [GSK1379717], the “%Inh” value is reported as 0%.
`CNc1cc(-c2ccc3c(N)n[nH]c3c2)nc(N)n1` [GSK2224810] was tested, and the “%Inh” value was 0%.
In the case of `CN1c2ccc(-c3ccc(C(N)=O)cc3)cc2-c2[nH]ncc2S1(=O)=O`, the “%Inh” value is reported as 0%.
For `COc1ccc(-c2coc3ccc(-c4nnc(C)o4)cc23)cc1`, the “%Inh” value was 0%.
For `Cc1ccc(NC(=O)Nc2ccccc2F)cc1-c1ccc(C(=O)Nc2ccncc2)cc1` [GSK1398477], the “%Inh” value was 0%.
In the case of `O=C(Nc1n[nH]c2nc(-c3ccco3)c(Br)cc12)C1CCN(Cc2ccccc2)C1.O=C(O)[C@H](O)[C@@H](O)C(=O)O` (centres unmarked) [SB-742034], the “%Inh” value is reported as 0%.
With `FC(F)(F)c1ccccc1-c1cc(-c2c[nH]nc2-c2ccccn2)ccn1` [GW679396] the “%Inh” value was 0%.
For `COc1nccc(-c2c(-c3ccc(F)cc3)ncn2CCCN2CCOCC2)n1` [SB-282852], the “%Inh” value was 0%.
In the case of `COc1cccc(CNC(=O)NC2CCN(c3ccnc(Nc4ccc(F)cc4)n3)C2)c1` (centres unmarked) [GSK1379723], the “%Inh” value is reported as 0%.
`COC(=O)C(NC(=O)NC1CCN(c2ccnc(Nc3ccc(F)cc3)n2)C1)c1ccccc1` (centres unmarked) [GSK1379712] was tested, and the “%Inh” value was 2%.
In the case of `CNCc1ccc2nc(NC(=O)c3ccc(C(C)(C)C)cc3)cn2c1`, the “%Inh” value is reported as 28%.
`Cc1ccc(NC(=O)Nc2ccc(Cl)cc2)cc1-c1ccc(C(=O)Nc2ccncc2)cc1` [GSK1398472] was tested, and the “%Inh” value was 3%.
For `Cn1cncc1-c1cc2c(Nc3ccc(OCc4ccccc4)cc3)ncnc2cn1` [GW281179], the “%Inh” value was 0%.
With `Fc1ccc(-c2nc3n(c2-c2ccncc2)CCS3)cc1` [GI98581] the “%Inh” value was 0%.
`COc1ccc(CSc2nnc(-c3ccc4ncsc4c3)o2)cc1C(F)(F)F` was tested, and the “%Inh” value was 10%.
For `Cc1ccc(NC(=O)Nc2ccccc2)cc1-c1ccc(C(=O)Nc2ccncc2)cc1` [GSK1398471], the “%Inh” value was 15%.
With `COc1ccc2cc(-c3nc(-c4ccccc4C(C)C)[nH]c3-c3ccncc3)ccc2c1` [SB-660566] the “%Inh” value was 41%.
With `O=C1NC(=O)C(c2ccc(Cl)cc2)=C1Nc1cccc(Cl)c1` [SB-317651] the “%Inh” value was 0%.
For `CC(C)c1cc(-c2ccc3c(N)n[nH]c3c2)nc(N)n1` [GSK2250882], the “%Inh” value was 0%.
In the case of `Cc1c(Cn2c3ccccc3n3c(=O)cc(N4CCOCC4)nc23)cccc1C(F)(F)F` [GSK2306394], the “%Inh” value is reported as 0%.
`COC(=O)C(Cc1ccccc1)NC(=O)NC1CCN(c2ccnc(Nc3ccc(F)cc3)n2)C1` (centres unmarked) [GSK1379714] was tested, and the “%Inh” value was 0%.
In the case of `CS(=O)(=O)Cc1ccc(Nc2nccc(-c3c(-c4cccc(NC(=O)C5CCCCC5)c4)nn4ncccc34)n2)cc1` [GSK350559], the “%Inh” value is reported as 0%.
With `Nc1nccc(-c2c(-c3ccc(F)cc3)ncn2C2CCN(Cc3ccccc3)CC2)n1` [SB-219980] the “%Inh” value was 0%.
With `CC(C)c1ccc(O)cc1Nc1ccnc2ccc(C(F)(F)F)cc12` [GW482059] the “%Inh” value was 0%.
`CNc1nc(-c2ccc3c(N)n[nH]c3c2)cc(N2C[C@@H](C(=O)NC3CCCCC3)OC[C@H]2C)n1` [GSK2375584] was tested, and the “%Inh” value was 2%.
`CCn1c(-c2ccccc2)nc2cnccc21` [SB-733416] was tested, and the “%Inh” value was 0%.
In the case of `CCCCc1nn2ncccc2c1-c1ccnc(NC2CC2)n1` [GW684374], the “%Inh” value is reported as 3%.
For `Nc1cccc(-c2ccc3c(N)n[nH]c3c2)n1` [GSK2192730], the “%Inh” value was 18%.
For `CS(=O)(=O)CCNCc1nc(-c2ccc3ncnc(Nc4ccc(OCc5ccccc5)c(Cl)c4)c3c2)cs1.Cl` [GW582764], the “%Inh” value was 0%.
In the case of `COc1cccc(NC(=O)Nc2ccc(C)c(-c3ccc(C(=O)Nc4ccncc4)cc3)c2)c1` [GSK1398474], the “%Inh” value is reported as 25%.
In the case of `CC[C@@H]1CO[C@H](C(=O)Nc2ccccc2)CN1c1cc(-c2ccc3c(N)n[nH]c3c2)nc(NC)n1` [GSK2376236], the “%Inh” value is reported as 0%.
`COc1ccc(CSc2nnc(-c3ccc4nccn4c3)o2)cc1C(F)(F)F` was tested, and the “%Inh” value was 3%.
In the case of `Nc1ncnc2occ(-c3ccc4c(c3)CCN4C(=O)Cc3cc(F)ccc3F)c12` [GSK2645446], the “%Inh” value is reported as 0%.
